Screens from PubChem BioAssay.
In the library only some 19% were active in any assay of this set; here they are far more common.
DT40 TDP1 CPT: DT40-hTDP1 cell growth loss with CPT; 420,000 tested, 12% active; chicken DT40 Tdp1-/-;hTDP1 cells + 20 nM CPT, ATP luminescence, 48 h; Potency, µM (top dose mostly 46.2 µM), without a hit: at the highest dose activity change, negative = growth inhibition, most hits filed as inhibitors; AID 686979; also: potency is read from the fitted curve at half-maximal effect; nearly all actives have a fitted effect of over 55% in size
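Chicken DT40 Tdp1-/- cells stably complemented with human TDP1 were seeded at 400 cells/well in medium containing 20 nM camptothecin, exposed to pin-transferred compounds, and grown at 37 °C for at least 48 hr. Viability was read as ATP luminescence.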
HT1080NT lethal: kills 2HG-producing HT-1080-NT fibrosarcoma cells; Potency, µM (series often up to 46.1 µM), inactives show at the highest dose activity, negative = less viability, hits mostly cytotoxic; 360,000 tested, 1.6% active; HT-1080-NT fibrosarcoma viability, CellTiter-Glo ATP luminescence, 48 h; AID 686970;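 also: NT is the 2HG producing partner of a matched IDH1 knockdown line; potency is read from the fitted curve at half-maximal effect; 0% = DMSO-treated cells and -100% = media-only wells without cells; nearly all actives have a fitted effect of over 55% in size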
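750 cells/well, RPMI + 5% FBS; 2 h settle, compound pin-transfer, 48 h at 37 degrees C. CellTiter-Glo 10 min RT, luminescence. Normalized to DMSO and media-only wells.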
IL-1B inflam inh: blocks inflammasome-driven IL-1 beta release. 360,000 tested, 4.7% active. activity change, % at 57.5 µM. THP-1 LPS/ATP IL-1B secretion, AlphaLISA, 16 h; stronger effect = lower value; in the data active = activity change below about -50%; inconclusive = mostly about -30% to -49%
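THP-1 cells pretreated 1 hr with compounds (up to 57.5 uM final), then stimulated with LPS (250 ng/mL final) plus ATP (1.25 mM final); secreted IL-1B measured by AlphaLISA after 16 hr, decreased signal indicating inhibition.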
TDP1 cell noCPT: qHTS for Inhibitors of human tyrosyl-DNA phosphodiesterase 1 (TDP1): qHTS in cells in absence of CPT. AID 686978, 2013. 420,000 tested, 15% active. DT40 Tdp1-/- hTDP1 cells, no CPT, ATP luminescence, 48 h. Potency, µM (highest dose often 46.2 µM), for inactives: at the top dose activity change, negative = growth inhibition, actives largely listed as inhibitors; also: potency is read from the fitted curve at half-maximal effect; nearly all actives have a fitted effect of over 55% in size
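Compound effects on proliferation are scored in DT40 Tdp1-/-;hTDP1 cells in the absence of CPT. ATP levels (CellTiter-Glo luminescence) are recorded after a ≥48 hr, 37 °C incubation.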
HT1080 IDH1KD tx: kills HT-1080 cells with IDH1 knockdown | HT-1080 IDH1 knockdown viability, ATP luminescence, 48 h | Potency, µM (titrated, usually from 46.1 µM), without a hit: top-dose activity, negative = toxicity, actives largely listed as cytotoxic | 360,000 tested, 2% active;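 also: potency is read from the fitted curve at half-maximal effect; 0% = DMSO wells and -100% = cell-free medium wells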
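IDH1KD HT-1080 cells, 750/well, RPMI + 5% FBS; compound pinned after 2 h settling; 48 h, 37 °C; CellTiter-Glo luminescence; % activity normalised to DMSO and no-cell wells; curves fitted, classed by r2 and efficacy.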
Starred values were filed as active, the others as inactive; ? = inconclusive; nt = no result given. Unless noted, calls follow the shape of the dose curve; as a rule, active = well fitted curve in the direction sought with a large enough effect; inconclusive = small, poorly fitted or top-dose-only effect, or another doubt; inactive = no such curve, though single readings can be large; an effect the other way counts as inactive or inconclusive. Unless noted, % is scaled to controls: 0 for no effect and ±100 for the full control effect.

SMILES | DT40 TDP1 CPT | HT1080NT lethal | IL-1B inflam inh | TDP1 cell noCPT | HT1080 IDH1KD tx
COc1ccc(C(=O)Nc2ccc3ncccc3c2)cc1 | 5.8µM* | -15% | -24 | ? | -11%
C=CCn1c(SCC(=O)c2cc(C)n(C(C)COC)c2C)nc2sc(C)c(C)c2c1=O (stereo unspecified) | ? | -28% | -2 | 18µM* | ?
COc1ccc(S(=O)(=O)N2CCN(C)CC2)cc1NC(=O)c1ccccc1F | 0% | -17% | -1 | ? | -15%
CC(C)CC(=O)N/C(N)=N/c1nc2ccccc2o1 | ? | -16% | 37 | 29µM* | 0%
C[C@H](CO)N1C[C@H](C)[C@H](CN(C)S(=O)(=O)c2cccs2)Oc2ccc(NC(=O)Nc3ccc4c(c3)OCO4)cc2CC1=O | ? | ? | ? | 16µM* | ?
CCOCCCNC(=O)c1cccc(OC2CCN(S(C)(=O)=O)CC2)c1 | 1% | -3% | 10 | 6% | 4%
O=C1C=C(c2ccc3ncccc3c2)C[C@@H](c2ccc3c(c2)OCO3)C1 | 2.1µM* | 10µM* | 9 | 2.6µM* | 8.2µM*
CCOc1ccc(CNC(=O)CCCC(=O)n2ncc3cc(C)ccc32)cc1 | 0% | 26% | -20 | -19% | -3%
COc1ccc(NC(=O)CS(=O)(=O)c2cccc(Cl)c2)cc1 | ? | 10% | -25 | 23µM* | 10%
O=C(CCCc1c[nH]c2ccccc12)Nc1ccc2ccccc2c1 | 0% | -14% | -85* | -22% | -22%
COc1cccc(NC(=S)NNC(=O)c2c([N+](=O)[O-])c(C)nn2C)c1 | ? | ? | -10 | ? | 7.9µM*
N#Cc1ccc(S(=O)(=O)N2CCN(C(=O)c3cn(-c4ccccc4)nc3-c3cccnc3)CC2)cc1 | 2% | -7% | -9 | -6% | 2%
Cc1ccc(C)c(CC(=O)N2CCCCC2c2cc(C(=O)Nc3ccc(F)c(Cl)c3)no2)c1 (stereo unspecified) | 21µM* | ? | -16 | 23µM* | -29%
O=C(CN1CCOCC1)N/N=C/c1ccc(C(=O)O)cc1 | -5% | 17% | -12 | 19% | 21%
COCCNc1nc(SC)nc2sc3c(c12)CCN(C)C3 | -11% | -10% | 0 | -3% | -14%
O=C(Nc1ccc(OCc2ccccc2)cc1)c1cccnc1 | -5% | -13% | 26 | -1% | 7%
COc1ccc(C(=O)N/N=c2\oc3ccccc3cc2C(=O)NCc2ccccc2)cc1 | 16µM* | 6% | -5 | 15µM* | 13%
CC(C)(C)OC(=O)NN=C(c1ccc(O)cc1)c1ccc(O)cc1 | -27% | 1% | 2 | 2% | 4%
O=C(NCc1cccnc1)c1ccc(COc2ccccc2Cl)o1 | ? | ? | 0 | 13µM* | -5%
CCc1cccc(C)c1NC(=O)Cn1nc(C)n2cccc2c1=O | -2% | -1% | 7 | 22% | 9%
O=C(c1ccc(Oc2ccc([N+](=O)[O-])cc2Cl)cc1)N1CCCC1 | ? | 20% | 0 | ? | -10%
O=[N+]([O-])CC(c1ccc(F)cc1)c1c[nH]c2ccccc12 (stereo unspecified) | 7.3µM* | ? | 0 | 6.5µM* | ?
COc1cc(CNCCCN2CCOCC2)c(Br)cc1OCC(=O)Nc1ccccc1C | ? | -25% | -55* | ? | -19%
CNC(=S)N/N=C(\C)c1ccc2c(c1)OCCO2 | -3% | 30% | 13 | -4% | 20%
CC(=O)c1c(C)[nH]c(C(=O)OCC(=O)NCc2ccc3c(c2)OCO3)c1C | ? | -5% | 2 | ? | -9%
CN(Cc1c(F)cccc1Cl)C(=O)c1ccc2ccccc2n1 | ? | 1% | 14 | ? | -1%
O=C1CC(N2CCN(c3ccccn3)CC2)C(=O)N1c1ccc(F)cc1 (stereo unspecified) | -9% | 15% | -4 | -12% | ?
